# ± gives the standard deviation of the averaged measurements. The full ranking holds about 25,000 sequences; the median of “ln(normalized median fluorescence intensity)” is about 8.6, and the highest 2% start at about 10. For the sample, the highest values were picked, then their nearest neighbours and some sequences at random.
# Tested on: PfAP2-EXP AP2 domain (GST-tagged)
# Experiment: gcPBM binding intensity (ln(normalized median fluorescence intensity)); higher = stronger DNA binding
# In short: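 Using an Agilent 4 × 180k array, primer-extended double-stranded 36-bp intergenic genomic probes and negative controls were exposed for 1 h to GST-fused P. falciparum DNA-binding domains expressed in E. coli. Binding was carried out in 1× PBS with 1% milk, 0.2 mg/ml BSA, 0.5% salmon testes DNA and 0.03% Triton X-100, and protein was detected with Alexa488 anti-GST antibody and a 488 nm scan. Binding intensity is the highest Masliner-normalised natural-log median intensity across replicate spots of either probe orientation.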
row,Sequence,gcPBM binding intensity (ln)
1,ATATATATCTTTTGTGTGCACATATATATAATATAT,8.97 ± 0.24
2,TTTTTTTTTCTTTCTTTCTTTTGTAAAAACCTCAAA [CACACA_negctrl_site723],8.46 ± 0.37
3,GAATAAAGGAGAGGCACACATATATATATATATATA [CACACA_site2452],10.2 ± 0.25
4,CATATTATTATTTTGGTGCATACTTATATATATTTT,8.75 ± 0.31
5,CATGATATATAAATATGTACATATATATATATATAT [XGTACX_site1760],10.2 ± 0.23
6,TTATAAATATTCTTGGGTACTTAAGATGATATGTAA [XGTACX_site5496],8.34 ± 0.39
7,TATATATATATATAAGTGCATATAAAAATCGTTCGT,10.3 ± 0.18
8,TGTATGTATAATTGAGTGCACAGAAAAAAAAAAGAA,9.6 ± 0.17
9,AATAAATTATATATCACACATATATATTTATATTTA [CACACA_site5964],8.13 ± 0.23
10,AATATAATATAAGGATCACACACAAACACCCATATA [CACACA_site8084],8.91 ± 0.61
11,AAATTATATCCCCTTTGTACTTACAGATCTTTATAC [XGTACX_site8163],8.77 ± 0.51
12,GATTCTTCACCGTACTCACACATATATATATATATA [CACACA_site5665],10.2 ± 0.52
13,ACATATATATAATATATATATCATCATATTTTCTTA [CACACA_negctrl_site853],8.27 ± 0.39
14,AAAATACAATTTCTAGCACACAAAATATTATTATAA [CACACA_site9056],8.34 ± 0.37
15,TAACAAAACATAGATTGTACATATTATAAATGTATA [XGTACX_site1543],8.46 ± 0.38
16,AAGTTTTTTTTTAACACACACATAATAAAATAAATA [CACACA_site446],8.46 ± 0.31
17,TATAAAATTTAAATTATACACACTTAAGTAACATCA [CACACA_site531],8.74 ± 0.35
18,AAATATATATATATATGTACACACACACATATAAAT [XGTACX_site847],8.5 ± 0.3
19,CCTAAATAAATGGACACACACATATTTATATTTATA [CACACA_site6789],8.46 ± 0.45

row,Sequence,gcPBM binding intensity (ln)
1,AAAAAAAAAAAAAAAACACACATACACCCCCACCCA [CACACA_site9117],10.4 ± 0.3
2,AAAAAAAAAAGAAAAAGTACATACATACATATATAT [XGTACX_site6405],8.46 ± 0.36
3,AAAAAAATAATATAAATAATGAAAAGATATAAATAA [GTGCAC_negctrl_site432],8.54 ± 0.35
4,AGGTAGTTCTGTATCACACACATATAAATATAAATA [CACACA_site7110],8.48 ± 0.4
5,TTATTTTTATATTTTAATTTTAAAAAAATTTTAATT [CACACA_negctrl_site777],8.04 ± 0.46
6,TTCTGTCAATATGCTTGTACGAAATATTTCGTAATT [XGTACX_site3182],8.87 ± 0.4
7,ATATTTATGACCGTACGTACCTAACAATACAATCAA [XGTACX_site4511],8.67 ± 0.099
8,ATATATATATATTTATGTACATATATTTTTTTTTTT [XGTACX_site8558],9.73 ± 0.28
9,ATATAAGTACGGCATGCATGCACATTTTTTTATTCC [TGCATGCA_site101],10.3 ± 0.23
10,TTATTTTATTTTTTTGTGCACATATATATTTATAAA [GTGCAC_site9615],9.15 ± 0.21
11,TACATGCATTTCTCATGTACATAATTTTCCCATATT [XGTACX_site5158],8.81 ± 0.4
12,ACACATACATACATATGTACATATATACATATATAC [XGTACX_site5559],8.84 ± 0.26
13,AACCAAATTTCACCATGTACATATTGATAAATATAT [XGTACX_site1374],8.7 ± 0.34
14,GTATATATTTTTATTTAATAATTTGTTTATTTATTC [CACACA_negctrl_site647],8.56 ± 0.22
15,TTCTTCTGTTTTATTACACACCATTTTGTGTATACA [CACACA_site7059],8.96 ± 0.35
16,TTTTTCTTTTTTACAGTGCATAAATATATGTATTGT [GTGCAC_site9399],8.61 ± 0.32
17,CATATGTATTTATTCACACATATATATATATATATA [CACACA_site4207],10.2 ± 0.4
18,TATATATATATATGATGTACACATTTTATTATTTGT [XGTACX_site1147],9.94 ± 0.31
19,AAATATACATACATATGTACATATATATATATATAT [XGTACX_site8202],10.1 ± 0.45

row,Sequence,gcPBM binding intensity (ln)
1,TATGTAACAAAAAAAAGTACACATATATATAGTGTA [XGTACX_site7772],8.52 ± 0.39
2,TATATATATAAATACACACACACATATATATATATA [CACACA_site4585],10 ± 0.16
3,ATAAAAAAATCAGACACACACACGTAAACACATACA [CACACA_site5529],8.76 ± 0.57
4,TATGTATATATATATATATATATATATATATATATA [TGCATGCA_negctrl_site491],10.1 ± 0.66
5,TTTATATTTAAATGCATGCACTTTCTATTTTTTTTT [GTGCAC_site9959],10 ± 0.33
6,GTAATATATACAAAATGTACAAAACAATAACATGAT [XGTACX_site8575],8.8 ± 0.39
7,ATTTTGTTTTTTTTTGCACACCATAAGGAGTGTAGG [CACACA_site1414],8.84 ± 0.41
8,AATATGTATCCATACACACATACATTTTATTTGCAA [CACACA_site874],8.65 ± 0.45
9,TTTCTTATTTTGGATTGTACGTATATTTTTCATTTT [XGTACX_site224],8.93 ± 0.38
10,AGTAGCATATTCTATTGTACATATATATATATATAT [XGTACX_site2980],10.2 ± 0.56
11,TTTCTTTCTTCACATATATATATATATATATTTATA [TGCATGCA_negctrl_site341],8.83 ± 0.3
12,GTATATATGTATATGTGTACACATATTCTTAACTCA [XGTACX_site309],8.88 ± 0.33
13,GACATATTCCCCCCCACACACACACCCACATACATA [CACACA_site2302],10.8 ± 0.11
14,TTGGTATAAAATTATAGTACATAAGGTAAATATAAA [XGTACX_site4698],8.56 ± 0.33
15,AAAAAAAAAAAAAACACACACACACCCACATATACA [CACACA_site2663],8.53 ± 0.2
16,TACGAAATCATATGTACACACACATATATATATATA [CACACA_site5216],10.1 ± 0.39
17,TATGTACAAATATGTACACACACACCGATATATATA [CACACA_site4487],8.76 ± 0.18
18,TTTTCATTTTTCTTTACACACATATATTTATTTATA [CACACA_site7119],8.94 ± 0.4
19,CATATATATATATATACACACATATATATTTTCTTT [CACACA_site1457],8.69 ± 0.15

# — the supplement of paper PMC11417369
